# Data reported in the supplement of paper PMC7057948, “A genome-wide approach for identification and characterisation of metabolite-inducible systems” (Nature Communications, 2020).
# Key:
# Conditions in all cases: inducer concentration 5 mM; 6 h; Cupriavidus necator H16; minimal medium + 0.4% gluconate
# [1] = system: AcoR/P_H16_RS19445 acetoin biosensor (pEH052); experiment: relative induction of RFP reporter vs primary effector; higher = stronger activation
# Experimental: (§1)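 Orthogonality screen of 21 primary inducers against 21 transcription factor/inducible promoter–mRFP biosensors in C. necator H16 in minimal medium, robotic 96-well format, 5 mM inducer, 30 °C. OD-normalised RFP fluorescence was read 6 h later and expressed as relative induction (%) = 100 × (FL compound − FL uninduced)/(FL primary inducer − FL uninduced); mean of n=4. Cognate pairs (100% by definition) omitted.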
# [2] = system: AraC/P_araBAD L-arabinose biosensor (pEH176); experiment: as above
# Experimental: as §1
# [3] = system: BadR/P_H16_RS27200 cyclohexanecarboxylate biosensor (pEH159); experiment: as above
# Experimental: as §1
# [4] = system: FdsR/P_H16_RS03165 formate biosensor (pEH134); experiment: as above
# Experimental: as §1
# [5] = system: GabR/P_H16_RS23655 GABA biosensor (pEH256); experiment: as above
# Experimental: as §1
# [6] = system: HpdA/P_H16_RS24175 L-tyrosine biosensor (pEH158); experiment: as above
# Experimental: as §1
# [7] = system: NahR/P_H16_RS08125 salicylate biosensor (pEH042); experiment: as above
# Experimental: as §1
# [8] = system: OapR/P_H16_RS01330 beta-alanine biosensor (pEH147); experiment: as above
# Experimental: as §1
# [9] = system: PhgR/P_H16_RS05530 phenylglyoxylate biosensor (pEH155); experiment: as above
# Experimental: as §1
# [10] = system: SauR/P_H16_RS13695 sulfonatoacetate biosensor (pEH157); experiment: as above
# Experimental: as §1
# [11] = system: TtdR/P_H16_RS10665 tartrate biosensor (pEH083); experiment: as above
# Experimental: as §1
# [12] = system: XdhR/P_H16_RS05055 xanthine biosensor (pEH154); experiment: as above
# Experimental: as §1
# [13] = system: heterologous L-rhamnose-inducible system; experiment: as above
# Experimental: as §1
# [14] = system: heterologous acrylate-inducible system; experiment: as above
# Experimental: as §1
# [15] = system: heterologous cumate-inducible system; experiment: as above
# Experimental: as §1
# [16] = system: heterologous itaconate-inducible system; experiment: as above
# Experimental: as §1
# [17] = system: AcoR/P_H16_RS19445 acetoin biosensor (pEH052); experiment: relative induction of RFP reporter vs primary effector (background-corrected); higher = stronger activation of the biosensor
# Experimental: (§2)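 C. necator H16 strains, each carrying one of 21 transcription factor/inducible promoter–mRFP biosensor plasmids, were grown in minimal medium in 96-well plates (robotic platform). Each was exposed to 46 structurally or metabolically related compounds at 5 mM at 30 °C. OD-normalised RFP fluorescence was read 6 h later and expressed as relative induction (%) = 100 × (FL compound − FL uninduced)/(FL primary inducer − FL uninduced); mean of n=4.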
# [18] = system: AraC/P_araBAD L-arabinose biosensor (pEH176); experiment: as above
# Experimental: as §2
# [19] = system: BenM/P_H16_RS09790 benzoate biosensor (pEH148); experiment: as above
# Experimental: as §2
# [20] = system: FdsR/P_H16_RS03165 formate biosensor (pEH134); experiment: as above
# Experimental: as §2
# [21] = system: GabR/P_H16_RS23655 GABA biosensor (pEH256); experiment: as above
# Experimental: as §2
# [22] = system: KynR/P_H16_RS14030 L-kynurenine biosensor (pEH136); experiment: as above
# Experimental: as §2
# [23] = system: NahR/P_H16_RS08125 salicylate biosensor (pEH042); experiment: as above
# Experimental: as §2
# [24] = system: OapR/P_H16_RS01330 beta-alanine biosensor (pEH147); experiment: as above
# Experimental: as §2
# [25] = system: PcaQ/P_H16_RS30145 3,4-dihydroxybenzoate biosensor (pEH161); experiment: as above
# Experimental: as §2
# [26] = system: PhgR/P_H16_RS05530 phenylglyoxylate biosensor (pEH155); experiment: as above
# Experimental: as §2
# [27] = system: PhhR/P_H16_RS18365 L-phenylalanine biosensor (pEH137); experiment: as above
# Experimental: as §2
# [28] = system: SauR/P_H16_RS13695 sulfonatoacetate biosensor (pEH157); experiment: as above
# Experimental: as §2
# [29] = system: TtdR/P_H16_RS10665 tartrate biosensor (pEH083); experiment: as above
# Experimental: as §2
# [30] = system: XdhR/P_H16_RS05055 xanthine biosensor (pEH154); experiment: as above
# Experimental: as §2
# [31] = system: heterologous inducible system pEH002 (rhamnose/acrylate/cumate/itaconate set); experiment: as above
# Experimental: as §2
# [32] = system: heterologous inducible system pEH020 (rhamnose/acrylate/cumate/itaconate set); experiment: as above
# Experimental: as §2
# [33] = system: heterologous inducible system pEH040 (rhamnose/acrylate/cumate/itaconate set); experiment: as above
# Experimental: as §2
# [34] = system: heterologous inducible system pEH086 (rhamnose/acrylate/cumate/itaconate set); experiment: as above
# Experimental: as §2
# [35] = system: BenM/P_H16_RS09790 benzoate biosensor (pEH148); experiment: relative induction of RFP reporter vs primary effector; higher = stronger activation
# Experimental: as §1
# [36] = system: PcaQ/P_H16_RS30145 3,4-dihydroxybenzoate biosensor (pEH161); experiment: as above
# Experimental: as §1
# 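Throughout, for relative induction of RFP reporter vs primary effector (background-corrected): RFP excited at 585 nm with emission read at 620 nm, culture medium blanks subtracted from fluorescence and absorbance prior to normalisation.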
structure (smiles),measurement,setting,value
O=C(O)c1ccccc1 [benzoate],relative induction of RFP reporter,[1],4.78%
same,relative induction of RFP reporter,[2],-0.00267%
same,relative induction of RFP reporter,[3],-0.805%
same,relative induction of RFP reporter,[4],-1.25%
same,relative induction of RFP reporter,[5],-2.52%
same,relative induction of RFP reporter,[6],-0.127%
same,relative induction of RFP reporter,[7],0.078%
same,relative induction of RFP reporter,[8],-0.947%
same,relative induction of RFP reporter,[9],-0.295%
same,relative induction of RFP reporter,[10],-0.0427%
same,relative induction of RFP reporter,[11],-0.474%
same,relative induction of RFP reporter,[12],-0.493%
same,relative induction of RFP reporter,[13],-0.0138%
same,relative induction of RFP reporter,[14],-1.5%
same,relative induction of RFP reporter,[15],-1.2%
same,relative induction of RFP reporter,[16],-0.0216%
CCC(=O)O [propanoate],relative induction of RFP reporter,[17],-1.68%
same,relative induction of RFP reporter,[18],-0.00959%
same,relative induction of RFP reporter,[19],-0.0373%
same,relative induction of RFP reporter,[20],-1.16%
same,relative induction of RFP reporter,[21],-3.91%
same,relative induction of RFP reporter,[22],-0.867%
same,relative induction of RFP reporter,[23],-0.000302%
same,relative induction of RFP reporter,[24],-1.95%
same,relative induction of RFP reporter,[25],-0.275%
same,relative induction of RFP reporter,[26],-0.224%
same,relative induction of RFP reporter,[27],-0.418%
same,relative induction of RFP reporter,[28],0.0421%
same,relative induction of RFP reporter,[29],-0.423%
same,relative induction of RFP reporter,[30],-0.832%
same,relative induction of RFP reporter,[31],-0.00545%
same,relative induction of RFP reporter,[32],-0.954%
same,relative induction of RFP reporter,[33],0.605%
same,relative induction of RFP reporter,[34],-0.0388%
"O=C(O)c1ccc(O)c(O)c1 [3,4-dihydroxybenzoate]",relative induction of RFP reporter,[1],-0.382%
same,relative induction of RFP reporter,[2],-0.0224%
same,relative induction of RFP reporter,[3],-0.555%
same,relative induction of RFP reporter,[35],-0.0316%
same,relative induction of RFP reporter,[4],8.18%
same,relative induction of RFP reporter,[5],-1.96%
same,relative induction of RFP reporter,[6],-0.149%
same,relative induction of RFP reporter,[7],0.0143%
same,relative induction of RFP reporter,[8],-1.27%
same,relative induction of RFP reporter,[9],-0.535%
same,relative induction of RFP reporter,[10],0.0892%
same,relative induction of RFP reporter,[11],-0.148%
same,relative induction of RFP reporter,[12],-0.547%
same,relative induction of RFP reporter,[13],0.0186%
same,relative induction of RFP reporter,[14],-0.891%
same,relative induction of RFP reporter,[15],-0.667%
same,relative induction of RFP reporter,[16],0.251%
O=C(O)CS(=O)(=O)O [sulfonatoacetate],relative induction of RFP reporter,[1],0.846%
same,relative induction of RFP reporter,[2],0.0162%
same,relative induction of RFP reporter,[3],-0.423%
same,relative induction of RFP reporter,[35],-0.0067%
same,relative induction of RFP reporter,[4],-4.35%
same,relative induction of RFP reporter,[5],-1.11%
same,relative induction of RFP reporter,[6],-0.143%
same,relative induction of RFP reporter,[7],-0.0115%
same,relative induction of RFP reporter,[8],-0.372%
same,relative induction of RFP reporter,[36],-0.165%
same,relative induction of RFP reporter,[9],-0.406%
same,relative induction of RFP reporter,[11],0.749%
same,relative induction of RFP reporter,[12],-0.434%
same,relative induction of RFP reporter,[13],0.0242%
same,relative induction of RFP reporter,[14],-0.561%
same,relative induction of RFP reporter,[15],0.916%
same,relative induction of RFP reporter,[16],0.693%
